The list is not random: actives were taken first. Their share in the collection is about 5.9%.
DAX1 inh: inhibitors of human orphan nuclear receptor DAX1 (NR0B1). inhibition, % at 6.75 µM. 340,000 compounds, 0.99% hits. AID 504766. P51843. HEK293 Gal4-DAX1 luciferase reporter, luminescence;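 active = inhibition above the mean over all tested compounds plus 3 SD, cut at about 4.2% in these data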;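 note: 0% = DAX1-transfected cells with DMSO and 100% = empty-vector control cells with DMSO; inhibition shows as a rise in luminescence from relieved DAX1 repression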
FXN GAA850 act: increases GAA850 frataxin promoter reporter activity | HEK293 lucGAA850 FXN promoter luciferase reporter, 24 h; percent of 10 µM SAHA response | activation, % at 6 µM | 360,000 compounds, 0.56% hits;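 active = activation above the average of all compounds screened plus 3 SD, cutoff fixed separately per campaign, cut at about 7.5% in these data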;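 note: 0% = DMSO wells and 100% = 10 µM SAHA wells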
AHR act: activates the human aryl hydrocarbon receptor | 320,000 compounds, 2.5% hits | AHR-responsive luciferase reporter cells, luminescence | P35869 | activation, % at 5 µM | AID 2796; in the data active = activation above about 47%;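 note: 0% = vehicle wells and 100% = reference agonist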
HSF-1 act: increases HSF-1 driven luciferase reporter signal | NIH3T3-HGL HSF-1 luciferase reporter, MG132, 8 h; 100% = twice DMSO control signal | activation, % at 9 µM | 300,000 compounds, 1.7% hits;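 active = mean replicate activation of at least 50% with a set share of replicates each reaching 50%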;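 note: 0% = median of the neutral control wells and 100% = twice that signal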
HSF1 inhib: HSF1 inhibition. NIH3T3-HGL HSE-luciferase, MG132-induced, luminescence 8 h; active compounds read low. 300,000 compounds, 0.77% hits. AID 2098. activity change, negative = inhibition, % at 7.5 µM (by protocol);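 active = more than half of replicate wells show activity change below -50%, luminescence cut by over half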;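 note: luciferase reports HSF-1 transcriptional activity via heat shock element; 0% = median of DMSO wells and -100% = zero luminescence signal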
HSP90 refold inh: inhibitors of HSP90 luciferase refolding in rabbit reticulocyte lysate; luciferase refolding luminescence, 3 h; inhibition, % at 5.6 µM; 290,000 compounds, 0.91% hits; AID 1789;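 active = inhibition above the screen-wide mean plus 3 SD, computed separately per campaign, cut at about 16% in these data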;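 note: 0% = DMSO wells and 100% = 60 µM geldanamycin wells; inhibitors lower the luminescence because luciferase stays unfolded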
Active calls of the source: *; / = not tested or not shown.

SMILES	DAX1 inh	FXN GAA850 act	AHR act	HSF-1 act	HSF1 inhib	HSP90 refold inh
Cc1ccc(NC(=O)c2ncn(CCCN[C@H](C)c3cccc4ccccc34)n2)cc1C	1	-1	/	/	/	/
COC(=O)c1sc(NC(=O)c2ccc(C)o2)nc1C	-1	6	25	-3	20	10
COc1ccc(C(=O)Oc2cccc(Nc3ncnc4ccccc34)c2)cc1OC	-3	-1	-2	-9	-9	4
Nc1c2c(nc3ccccc13)N(C1CCCCC1)CC2	1	3	36	-3	5	/
Cc1c(C(=O)NC2CCCc3ccccc32)oc2ccc(S(=O)(=O)N3CCOCC3)cc12 (stereo not given)	5.8*	0	0	10	1	-2
CCn1c(=O)c(C(=O)Nc2ccccc2F)c(O)c2ccccc21	1	1	22	-82	-78*	0
COc1ccc(-c2cnn3c4c(c(C)nc23)CCN4C2CCCC2)cc1OC	5.9*	5	11	-14	-3	-1
CC(C)C(=O)N1CCCCCCN1C(=O)C(C)C	4.4*	1	/	/	/	/
Nc1ncnc2c1ncn2[C@@H]1O[C@H](CNCC#Cc2ccccc2)[C@@H](O)[C@H]1O	-1	1	2	/	/	/
Cc1ccc2nc(SCCCCOc3ccccc3)[nH]c2c1	0	-1	13	18	19	2
Cc1ccc(S(=O)(=O)N2CCCCC2)cc1NC(=O)COC(=O)c1ccc2c(c1)OCO2	0	1	0	-6	2	1
C/C(CCc1ccccc1)=N\NC(=O)c1ccccc1[N+](=O)[O-]	0	0	2	-20	-1	-1
Cc1cccc(NC(=O)Nc2ccncc2)c1	0	2	53*	8	-2	0
COc1ccc(NC(=O)c2cc(-c3cc(Cl)ccc3O)n[nH]2)c(OC)c1	0	0	2	-86	-81*	8
CC(=O)/C(=N\Nc1ccccc1Cl)Sc1cccc2cccnc12	2	-1	6	143*	131	-1
CC(=NNc1nc2ccccc2s1)c1ncccn1	-4	-14	/	/	/	/
Cc1ccc(S(=O)(=O)NCCNC(=O)N2CCOCC2)cc1	1	-1	1	-2	-18	3
CCOc1ccc(N/C(N)=N/c2nc(C)cc(C)n2)cc1	0	-2	11	13	0	4
COc1ccccc1N(C)S(=O)(=O)c1ccc(C(=O)N(C)Cc2ccc(OC(F)F)cc2)cc1	-1	1	/	/	/	/
Cc1ccccc1N(Cc1cc(=O)[nH]c2ccccc12)C(=O)CCl	-3	-10	12	-9	-13	0
COc1ccc(-c2cc(-c3ccc(OC)c(OC)c3)n[nH]2)c(O)c1	2	1	4	11	15	-2
O=C(NC1CCCC1)C(c1ccncc1)N(C(=O)c1ccco1)c1ccc(F)c(Cl)c1 (stereo not given)	0	1	-2	13	8	-1
O=C(COC(=O)c1cc(S(=O)(=O)N2CCOCC2)ccc1Cl)Nc1ccccc1Cl	2	-1	/	/	/	/
CCCCCCCN(C(=O)CCl)c1ccccc1C	1	-10	-1	94*	34	4
COc1ccc(CC2(CO)CCN(S(=O)(=O)c3cccc4cccnc34)CC2)cc1	0	4	4	8	-1	2
SMILES	DAX1 inh	FXN GAA850 act	AHR act	HSF-1 act	HSF1 inhib	HSP90 refold inh
CC(C)CCn1c(N)c(S(=O)(=O)c2cccs2)c2nc3ccccc3nc21	-1	-1	1	104*	54	3
NC(=O)c1cc2cc(Br)ccc2oc1=NCc1ccccc1	-1	-1	-2	190*	142	5
CC(C)(C)c1ccc(Cn2c(=N)n(CC(O)c3ccco3)c3ccccc32)cc1 (stereo not given)	-1	-4	3	56*	24	-3
Cc1nn2c(N)c(-c3ccccc3)cnc2c1-c1ccc(Cl)cc1	1	5	64*	-2	1	-2
CC(C)c1ccc(NC(=O)c2cccc(NC3=NC4CS(=O)(=O)CC4S3)c2)cc1 (stereo not given)	1	2	1	9	2	3
CC(=O)c1c(C)[nH]c(C(=O)N2CCc3ccccc3C2)c1C	0	-1	48*	24	4	-1
Cc1cc(=O)n2[nH]c(=O)c(N=Nc3ccccc3)c2[nH]1	1	0	0	-74	-64*	0

Bioassay records deposited in PubChem BioAssay by several laboratories.
